How the values were obtained:
Experiment in all cases: log2 ratio of Biotin-Ahx-Ub-VS probe labelling (fragment/DMSO); higher = less target engagement (more negative = stronger competition), active = hit call of the paper (q ≤ 0.05, log2 ratio ≤ -1)
Conditions in all cases: compound concentration: 200 uM; treatment time: 3 h
USP34 = USP34 (UniProt Q70CQ2)
Summary of the method: (§1)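 HEK293T lysate (495 µg per sample, in Tris/CHAPS/IGEPAL buffer with protease inhibitors) was exposed in triplicate for 3 h to fragment at 200 µM or to vehicle, then to Biotin-Ahx-Ub-VS at 0.5 µM final for 1 h. Labelled DUBs were enriched on NeutrAvidin, digested with LysC and trypsin, and analysed by diaPASEF LC-MS/MS. Spectronaut label-free quantities were normalised to the global median, and values are average log2 ratios of fragment over vehicle from an unpaired t-test. Only proteins with ≥2 unique peptides were used.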

USP36 = target: T1, USP36 (UniProt Q9P275)
T1 sequence (whole entry): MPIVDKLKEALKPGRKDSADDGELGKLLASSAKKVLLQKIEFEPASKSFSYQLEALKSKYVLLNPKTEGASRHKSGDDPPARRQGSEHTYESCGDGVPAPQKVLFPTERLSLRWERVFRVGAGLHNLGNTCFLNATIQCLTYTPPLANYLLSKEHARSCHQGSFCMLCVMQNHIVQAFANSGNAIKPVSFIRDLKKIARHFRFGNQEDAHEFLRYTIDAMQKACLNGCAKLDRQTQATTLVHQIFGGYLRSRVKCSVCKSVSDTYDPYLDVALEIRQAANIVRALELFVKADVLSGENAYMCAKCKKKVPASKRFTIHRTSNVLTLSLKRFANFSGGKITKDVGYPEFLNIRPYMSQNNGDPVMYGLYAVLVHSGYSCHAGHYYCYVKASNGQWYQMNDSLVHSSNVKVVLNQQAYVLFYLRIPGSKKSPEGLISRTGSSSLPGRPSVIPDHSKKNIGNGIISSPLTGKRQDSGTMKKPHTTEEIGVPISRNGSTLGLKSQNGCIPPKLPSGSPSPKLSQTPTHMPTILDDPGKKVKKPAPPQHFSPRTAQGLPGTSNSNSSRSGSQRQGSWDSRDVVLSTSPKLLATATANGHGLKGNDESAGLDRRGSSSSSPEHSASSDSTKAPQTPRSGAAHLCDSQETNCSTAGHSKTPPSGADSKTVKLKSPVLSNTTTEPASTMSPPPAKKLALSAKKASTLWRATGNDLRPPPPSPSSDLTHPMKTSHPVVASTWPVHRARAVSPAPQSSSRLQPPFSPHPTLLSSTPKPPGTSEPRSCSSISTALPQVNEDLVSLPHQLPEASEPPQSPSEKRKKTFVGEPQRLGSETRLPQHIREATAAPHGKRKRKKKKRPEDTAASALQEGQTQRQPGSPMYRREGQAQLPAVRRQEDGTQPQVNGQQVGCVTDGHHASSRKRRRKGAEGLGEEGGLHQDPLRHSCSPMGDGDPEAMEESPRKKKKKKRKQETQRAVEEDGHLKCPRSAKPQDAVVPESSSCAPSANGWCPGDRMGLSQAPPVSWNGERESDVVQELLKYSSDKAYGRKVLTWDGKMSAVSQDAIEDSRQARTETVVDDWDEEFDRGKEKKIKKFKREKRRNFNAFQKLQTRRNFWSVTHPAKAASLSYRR
Summary of the method: as §1

USP38 = target: T2, USP38 (UniProt Q8NB14)
T2 sequence (whole entry): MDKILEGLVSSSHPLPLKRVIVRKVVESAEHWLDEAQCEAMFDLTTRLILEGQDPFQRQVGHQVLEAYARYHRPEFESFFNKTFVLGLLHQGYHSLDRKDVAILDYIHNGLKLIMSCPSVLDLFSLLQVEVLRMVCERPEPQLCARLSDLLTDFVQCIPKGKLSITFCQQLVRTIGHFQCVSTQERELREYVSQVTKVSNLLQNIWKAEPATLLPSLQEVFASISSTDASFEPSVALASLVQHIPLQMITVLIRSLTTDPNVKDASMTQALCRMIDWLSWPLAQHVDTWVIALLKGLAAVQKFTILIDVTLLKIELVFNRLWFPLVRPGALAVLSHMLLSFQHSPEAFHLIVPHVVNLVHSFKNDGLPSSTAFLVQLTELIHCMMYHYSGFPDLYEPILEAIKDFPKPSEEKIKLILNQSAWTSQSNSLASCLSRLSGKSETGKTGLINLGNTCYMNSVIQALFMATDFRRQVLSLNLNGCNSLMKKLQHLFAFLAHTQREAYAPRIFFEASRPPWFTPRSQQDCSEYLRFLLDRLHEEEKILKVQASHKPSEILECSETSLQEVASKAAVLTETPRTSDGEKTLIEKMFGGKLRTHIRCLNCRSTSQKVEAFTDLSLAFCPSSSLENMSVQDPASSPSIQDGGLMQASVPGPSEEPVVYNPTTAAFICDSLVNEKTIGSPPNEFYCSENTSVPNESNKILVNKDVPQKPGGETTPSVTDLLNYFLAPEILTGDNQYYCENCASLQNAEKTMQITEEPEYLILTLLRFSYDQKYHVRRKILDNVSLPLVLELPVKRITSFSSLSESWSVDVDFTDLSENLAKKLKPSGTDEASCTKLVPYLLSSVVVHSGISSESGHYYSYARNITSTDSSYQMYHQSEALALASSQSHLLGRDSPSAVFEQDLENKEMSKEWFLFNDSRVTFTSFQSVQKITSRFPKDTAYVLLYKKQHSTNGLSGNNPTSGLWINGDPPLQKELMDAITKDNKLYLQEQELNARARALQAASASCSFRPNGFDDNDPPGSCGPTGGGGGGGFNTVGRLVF
Summary of the method: as §1

USP39 = target: T3, USP39 (UniProt Q53GS9)
T3 sequence (whole entry): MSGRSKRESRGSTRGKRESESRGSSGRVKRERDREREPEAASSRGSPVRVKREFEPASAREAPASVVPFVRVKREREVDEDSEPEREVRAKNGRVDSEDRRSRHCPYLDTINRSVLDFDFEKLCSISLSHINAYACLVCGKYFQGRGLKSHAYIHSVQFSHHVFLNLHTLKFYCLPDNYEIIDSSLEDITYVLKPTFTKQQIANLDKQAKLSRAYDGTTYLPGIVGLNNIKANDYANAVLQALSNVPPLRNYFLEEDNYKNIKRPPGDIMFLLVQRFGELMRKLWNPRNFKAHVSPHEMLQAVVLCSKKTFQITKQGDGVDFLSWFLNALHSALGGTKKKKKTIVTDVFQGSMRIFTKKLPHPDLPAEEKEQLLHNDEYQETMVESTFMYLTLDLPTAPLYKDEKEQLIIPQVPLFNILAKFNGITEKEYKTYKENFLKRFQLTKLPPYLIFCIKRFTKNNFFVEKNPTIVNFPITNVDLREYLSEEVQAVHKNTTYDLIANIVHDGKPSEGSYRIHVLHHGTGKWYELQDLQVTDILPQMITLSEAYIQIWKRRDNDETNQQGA
Summary of the method: as §1

USP4 = target: T4, USP4 (UniProt Q13107)
T4 sequence (whole entry): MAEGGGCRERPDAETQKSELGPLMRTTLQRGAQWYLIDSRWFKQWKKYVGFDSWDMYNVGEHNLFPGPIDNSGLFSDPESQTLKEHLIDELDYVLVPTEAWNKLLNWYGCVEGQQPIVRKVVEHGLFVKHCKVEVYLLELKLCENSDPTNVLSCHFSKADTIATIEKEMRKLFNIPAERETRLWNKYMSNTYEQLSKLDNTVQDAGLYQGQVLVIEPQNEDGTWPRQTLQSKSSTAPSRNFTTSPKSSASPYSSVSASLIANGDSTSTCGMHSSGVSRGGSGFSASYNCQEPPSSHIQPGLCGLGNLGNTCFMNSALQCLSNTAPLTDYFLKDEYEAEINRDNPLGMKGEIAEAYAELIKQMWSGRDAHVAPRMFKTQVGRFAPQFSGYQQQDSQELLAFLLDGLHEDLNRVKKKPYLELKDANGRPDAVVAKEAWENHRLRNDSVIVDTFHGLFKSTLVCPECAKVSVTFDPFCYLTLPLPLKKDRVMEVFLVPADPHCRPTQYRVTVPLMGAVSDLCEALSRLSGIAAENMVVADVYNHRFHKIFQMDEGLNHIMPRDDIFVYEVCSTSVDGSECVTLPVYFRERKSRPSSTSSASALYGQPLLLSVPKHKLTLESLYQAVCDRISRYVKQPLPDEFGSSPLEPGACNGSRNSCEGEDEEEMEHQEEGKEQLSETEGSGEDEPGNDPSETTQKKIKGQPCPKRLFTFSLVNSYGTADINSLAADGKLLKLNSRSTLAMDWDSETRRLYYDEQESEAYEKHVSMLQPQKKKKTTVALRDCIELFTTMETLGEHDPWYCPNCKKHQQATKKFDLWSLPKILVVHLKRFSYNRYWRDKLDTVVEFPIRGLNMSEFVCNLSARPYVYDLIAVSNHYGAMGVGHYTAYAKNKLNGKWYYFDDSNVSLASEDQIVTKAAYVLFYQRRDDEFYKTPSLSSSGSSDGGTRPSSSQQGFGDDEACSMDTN
Summary of the method: as §1

Measured: log2 ratio of Biotin-Ahx-Ub-VS probe labelling

Chain of USP34 (Q70CQ2 whole entry, the tested form may be a part): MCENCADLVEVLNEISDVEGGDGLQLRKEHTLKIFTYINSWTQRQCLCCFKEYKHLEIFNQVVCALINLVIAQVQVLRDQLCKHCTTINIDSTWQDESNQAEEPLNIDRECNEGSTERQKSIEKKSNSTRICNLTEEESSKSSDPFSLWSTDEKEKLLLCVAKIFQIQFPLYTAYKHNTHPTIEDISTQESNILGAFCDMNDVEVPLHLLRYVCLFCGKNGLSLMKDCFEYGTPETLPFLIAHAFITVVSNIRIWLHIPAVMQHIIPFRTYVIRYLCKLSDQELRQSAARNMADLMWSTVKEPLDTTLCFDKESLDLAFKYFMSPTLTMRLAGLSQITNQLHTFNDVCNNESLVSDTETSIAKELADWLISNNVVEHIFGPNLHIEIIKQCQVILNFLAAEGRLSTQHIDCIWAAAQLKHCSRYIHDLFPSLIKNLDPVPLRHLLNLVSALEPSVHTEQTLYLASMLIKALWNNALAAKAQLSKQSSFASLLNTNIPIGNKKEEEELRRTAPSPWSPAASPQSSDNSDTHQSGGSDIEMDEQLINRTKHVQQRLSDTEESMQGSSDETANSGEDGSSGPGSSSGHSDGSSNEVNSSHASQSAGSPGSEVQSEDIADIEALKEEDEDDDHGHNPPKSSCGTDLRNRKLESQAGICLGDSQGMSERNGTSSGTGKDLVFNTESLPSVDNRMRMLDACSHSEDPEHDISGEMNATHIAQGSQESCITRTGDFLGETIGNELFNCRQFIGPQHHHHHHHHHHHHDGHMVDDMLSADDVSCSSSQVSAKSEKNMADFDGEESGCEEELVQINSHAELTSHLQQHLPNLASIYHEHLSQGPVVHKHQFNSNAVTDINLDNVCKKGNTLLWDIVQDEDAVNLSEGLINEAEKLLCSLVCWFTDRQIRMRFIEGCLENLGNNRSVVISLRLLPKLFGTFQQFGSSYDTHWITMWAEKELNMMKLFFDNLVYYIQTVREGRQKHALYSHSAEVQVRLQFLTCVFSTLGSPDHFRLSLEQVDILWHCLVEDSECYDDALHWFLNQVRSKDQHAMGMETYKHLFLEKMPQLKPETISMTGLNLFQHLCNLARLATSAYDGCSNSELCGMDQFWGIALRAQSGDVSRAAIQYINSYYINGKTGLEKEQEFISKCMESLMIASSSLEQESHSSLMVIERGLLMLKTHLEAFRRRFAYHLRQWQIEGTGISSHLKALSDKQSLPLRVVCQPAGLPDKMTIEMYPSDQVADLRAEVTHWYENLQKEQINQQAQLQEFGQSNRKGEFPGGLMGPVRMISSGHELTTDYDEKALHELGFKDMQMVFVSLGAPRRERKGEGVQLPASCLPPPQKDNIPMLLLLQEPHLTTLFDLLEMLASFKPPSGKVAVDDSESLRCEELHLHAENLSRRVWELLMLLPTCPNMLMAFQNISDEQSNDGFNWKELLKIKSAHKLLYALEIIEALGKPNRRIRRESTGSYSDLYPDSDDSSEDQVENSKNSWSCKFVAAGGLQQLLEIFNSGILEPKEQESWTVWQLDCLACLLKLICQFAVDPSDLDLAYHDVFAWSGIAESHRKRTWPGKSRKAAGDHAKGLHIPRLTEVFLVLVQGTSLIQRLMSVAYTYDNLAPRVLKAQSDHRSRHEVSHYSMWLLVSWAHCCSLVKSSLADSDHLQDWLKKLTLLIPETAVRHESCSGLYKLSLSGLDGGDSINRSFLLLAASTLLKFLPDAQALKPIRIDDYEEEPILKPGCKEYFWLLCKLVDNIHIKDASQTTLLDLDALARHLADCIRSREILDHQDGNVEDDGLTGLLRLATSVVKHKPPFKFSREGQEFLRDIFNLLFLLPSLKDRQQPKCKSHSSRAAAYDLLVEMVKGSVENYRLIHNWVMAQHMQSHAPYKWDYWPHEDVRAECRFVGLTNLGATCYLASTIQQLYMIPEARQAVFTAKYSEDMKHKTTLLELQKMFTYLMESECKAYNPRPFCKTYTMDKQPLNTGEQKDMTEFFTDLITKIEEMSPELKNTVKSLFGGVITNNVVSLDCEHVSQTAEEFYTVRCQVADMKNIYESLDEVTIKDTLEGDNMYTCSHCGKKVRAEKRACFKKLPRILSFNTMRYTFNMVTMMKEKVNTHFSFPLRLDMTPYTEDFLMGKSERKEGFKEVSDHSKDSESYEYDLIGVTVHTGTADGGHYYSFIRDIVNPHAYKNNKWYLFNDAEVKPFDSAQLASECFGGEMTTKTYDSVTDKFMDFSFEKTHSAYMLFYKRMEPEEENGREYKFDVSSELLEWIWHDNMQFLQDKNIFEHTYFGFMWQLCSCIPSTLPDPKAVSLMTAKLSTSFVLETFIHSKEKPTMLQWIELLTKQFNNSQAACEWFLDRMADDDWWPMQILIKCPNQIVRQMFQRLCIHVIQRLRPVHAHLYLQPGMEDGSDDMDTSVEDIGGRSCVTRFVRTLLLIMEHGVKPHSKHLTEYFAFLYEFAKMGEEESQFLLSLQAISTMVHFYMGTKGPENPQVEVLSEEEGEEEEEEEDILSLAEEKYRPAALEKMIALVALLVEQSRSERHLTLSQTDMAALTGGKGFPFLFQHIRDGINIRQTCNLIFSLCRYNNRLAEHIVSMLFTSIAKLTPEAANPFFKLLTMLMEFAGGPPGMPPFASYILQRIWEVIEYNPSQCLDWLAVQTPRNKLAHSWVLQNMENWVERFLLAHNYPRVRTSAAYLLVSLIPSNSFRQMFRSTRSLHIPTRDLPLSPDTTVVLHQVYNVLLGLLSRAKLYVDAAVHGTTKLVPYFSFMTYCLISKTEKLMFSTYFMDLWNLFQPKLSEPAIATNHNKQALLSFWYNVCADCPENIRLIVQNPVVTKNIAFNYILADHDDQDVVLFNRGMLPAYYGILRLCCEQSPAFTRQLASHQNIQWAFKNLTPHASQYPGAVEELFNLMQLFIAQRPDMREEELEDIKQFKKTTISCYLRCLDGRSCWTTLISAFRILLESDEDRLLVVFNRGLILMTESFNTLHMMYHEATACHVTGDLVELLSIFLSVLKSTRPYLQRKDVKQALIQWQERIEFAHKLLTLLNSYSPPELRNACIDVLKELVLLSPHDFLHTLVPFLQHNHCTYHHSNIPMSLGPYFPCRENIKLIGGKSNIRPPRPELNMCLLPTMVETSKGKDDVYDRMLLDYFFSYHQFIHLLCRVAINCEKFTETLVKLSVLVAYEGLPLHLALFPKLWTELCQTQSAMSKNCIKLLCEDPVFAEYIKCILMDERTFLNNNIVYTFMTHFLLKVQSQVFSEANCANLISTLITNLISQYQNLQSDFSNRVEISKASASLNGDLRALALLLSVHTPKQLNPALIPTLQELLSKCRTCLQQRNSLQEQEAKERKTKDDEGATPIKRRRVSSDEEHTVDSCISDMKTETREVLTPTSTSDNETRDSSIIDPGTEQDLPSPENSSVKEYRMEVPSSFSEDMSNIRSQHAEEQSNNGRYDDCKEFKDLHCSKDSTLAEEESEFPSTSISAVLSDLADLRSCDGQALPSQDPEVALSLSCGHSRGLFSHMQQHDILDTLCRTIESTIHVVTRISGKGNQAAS

COc1ccc(CN(C)C(=O)CCl)cc1
inactive: USP34 -0.0886 | USP36 0.0384 | USP38 0.0505 | USP39 0.298 | USP4 -0.016
